# Source: PubChem BioAssay (NCI)
# This is part of a sample that, as a whole, favours compounds with a hit. Of some 83,000 tested, about 20% had one in any assay.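 Activity criterion: percent growth below 10, measured after cells in 96-well plates were exposed to a single compound concentration for 48 hours.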 Values without a mark were called inactive. The source made the active and inactive calls.
# Experiments:
# Assay in all cases: NCI-60 one-dose screen, 48 h (100 = growth as untreated, 0 = no growth, -100 = all killed)
# Settings in all cases: 10 µM unless noted
# NCI-H23 lung = system: NCI-H23 lung
# NCI-H226 lung = system: NCI-H226 lung
# NCI-H322M lung = system: NCI-H322M lung
# HOP-62 NSCLC = system: HOP-62 NSCLC
# NCI-H460 lung = system: NCI-H460 lung
# HOP-92 NSCLC = system: HOP-92 NSCLC
# NCI-H522 lung = system: NCI-H522 lung
# A549/ATCC NSCLC = system: A549/ATCC NSCLC
# 786-0 renal = system: 786-0 renal
# COLO 205 colon = system: COLO 205 colon
SMILES,growth (NCI-H23 lung),growth (NCI-H226 lung),growth (NCI-H322M lung),growth (HOP-62 NSCLC),growth (NCI-H460 lung),growth (HOP-92 NSCLC),growth (NCI-H522 lung),growth (A549/ATCC NSCLC),growth (786-0 renal),growth (COLO 205 colon)
CC1=CC(=NC(=O)CBr)C=C/C1=N\S(=O)(=O)c1ccccc1,80.2%,68.3%,107%,75.1%,98.4%,52.9%,-80.4% (active),87%,53.6%,59.5%
COc1ccc2nc3cc(Cl)ccc3c(NCCCCCN3CCCCC3)c2c1,-49.1% (active),-39.8% (active),-34% (active),-31.6% (active),-62.9% (active),-56.4% (active),-71.6% (active),-33.1% (active),-73.4% (active),-89.4% (active)
CN(C)CC(C)(CN(C)C)C(=O)/C=C/c1c(Cl)cccc1Cl,45.9%,11.1%,70.6%,94.6%,57.9%,40.1%,-80.9% (active),80.6%,-44% (active),101%
CCCOC(=O)c1nc(N(CC2CCCCC2)C(=O)NC)sc1/N=C/c1ccccc1,31.1%,56.8%,57.9%,25.5%,2.34% (active),15.5%,-18.4% (active),13.6%,9.27% (active),18.6%
Cc1nc([N+](=O)[O-])c(Sc2nncc(-c3ccccc3)n2)n1C,82.1%,80.1%,92.1%,95.4%,110%,93.1%,95.2%,95.9%,94%,74.5%
O=C1C=Cc2ccccc2/C1=C/c1nc(-c2ccccc2)oc1O,82.1%,73%,90.6%,88.1%,98.5%,103%,90.3%,107%,107%,87.5%
CN=C(N)N/N=C(\c1ccccc1)c1ccc(Br)cc1,21%,15.6%,0.506% (active),8.02% (active),6.18% (active),32.2%,-29.9% (active),9.47% (active),13.4%,-55.6% (active)
O=C(Cc1nc2cc(Cl)c(Cl)cc2nc1CC(=O)c1cccnc1)c1cccnc1,88.1%,77.2%,78.4%,86.3%,82.6%,78%,58.8%,93.5%,58.7%,89.8%
CN(C)c1ccc2cc3c(cc2c1)Oc1ccccc1N3.[Cl][Zn][Cl],78.7%,91.2%,84.7%,105%,96.8%,98.8%,-7.15% (active),91.8%,104%,19.2%
O=[N+]([O-])c1ccc(C(Br)c2ccc([N+](=O)[O-])cc2)cc1,79.5%,99.6%,114%,105%,102%,86.1%,-40.3% (active),100%,108%,88.3%
NC1=C(Br)C(=O)c2ncccc2C1=O,-46% (active),90.4%,34.9%,-73.1% (active),-73.9% (active),34.5%,-59.1% (active),-52.6% (active),11.4%,37.9%
CN(Cc1ccccc1)c1ccc(SC#N)cc1,89.8%,111%,94.7%,108%,86.6%,59.7%,45.5%,92%,79.4%,66.4%
COC1CC(C)C(OC)c2cc(O)cc(c2O)NC(=O)/C(C)=C/C=C\C(C)C(OC(N)=O)/C(C)=C\C(C)C1OC (stereo not drawn),39.4%,47.8%,54.1%,37.9%,9.42% (active),11.4%,-67.4% (active),13.3%,31.3%,-0.179% (active)
Cc1nc(Sc2nc3ccc([N+](=O)[O-])cc3s2)sc1C,-3.96% (active),2.43% (active),89.2%,72.2%,11.7%,1.28% (active),-48.1% (active),55.9%,19.6%,27.1%
N#CCc1cccc2ccccc12,109%,100%,106%,109%,108%,87.2%,91.6%,103%,109%,115%
Nc1ccc(Oc2ccccc2)c(Cl)c1,108%,94.2%,86.3%,86.6%,106%,82.6%,108%,94.6%,84.9%,96.2%
CN1CCC(c2ccccc2)(c2ccccc2)C(=O)C1,80.1%,67.7%,87.6%,107%,98%,89%,75.4%,79.7%,86.7%,98.4%
N=C(N)Sc1cccc[n+]1[O-],55.6%,78.7%,68.9%,79%,21.8%,104%,37%,54.5%,76.7%,39.8%
CN(C)c1ccc(C(=C2C=CC(=[N+](C)C)C=C2)c2ccc(N(C)C)cc2)cc1,-19.9% (active),-73.1% (active),-42.2% (active),-75.5% (active),-39% (active),-70.1% (active),-44.9% (active),,-96.2% (active),-84.3% (active)
O=C(O)c1cc2c(s1)C(=O)c1sccc1C2=O,-41.9% (active),103%,85.9%,-89% (active),104%,54.4%,-63.4% (active),28.7%,93.2%,104%
COc1ccc2nc3cc([N+](=O)[O-])ccc3c(NNc3ccccc3)c2c1,66.6%,63.8%,86.9%,37%,82.4%,14.8%,85%,95.2%,-18.8% (active),99.8%
Clc1ccccc1C(c1ccccc1)(c1ccccc1)n1ccnc1,41.9%,29.2%,61.8%,34.3%,51.4%,19.7%,28.1%,,48.3%,24%
Oc1ccc2c(c1)CCc1ccccc1-2,108%,93.5%,110%,83.3%,106%,97.4%,100%,98.1%,88.1%,106%
Cc1ccccc1NC(=O)Cc1csc2[n+]1C(=O)/C(=C/c1ccc([N+](=O)[O-])cc1)S2,93.1%,91.1%,103%,86.7%,104%,79.5%,86.3%,99.8%,93.5%,105%
O=C1C=CC(=O)N1c1ccc(O)cc1,103%,101%,105%,104%,104%,101%,104%,103%,98.3%,-37% (active)
CC1(C)OCC(COC(c2ccccc2)(c2ccccc2)c2ccccc2)O1 (stereo not drawn),104%,92.1%,92.2%,96.1%,104%,89.4%,88.8%,86.3%,104%,109%
